Records with an inconclusive call do not appear. Entries that show only a call come without a potency. Activity calls are given as the source filed them. The call rests on the fitted dose curve; in most records, active means well fitted inhibition curve with a large enough effect in the repeat runs; inconclusive means weak or mixed curves; inactive means no such curve, though single readings can be large or run the other way.
Test: Comparison of Janus kinase inhibitors to block the type I interferon pathway in human skeletal muscle cells: JAK inhibition assay
Source text: Assay Submitter: Travis B. Kinder Ph.D.
National Center for Advancing Translational Sciences (NCATS)
The family of Janus kinases (JAK1, JAK2, JAK3, TYK2) mediate signal transduction from cytokine receptors through phosphorylation and activation of intracellular signaling pathways and transcription factors. Small molecule antagonists of JAKs (jakinibs) have been developed with varying selectivity for the use in malignancies and immune regulation. […] We have assayed a library of 48 jakinibs for their ability to inhibit the JAK1/TYK2-dependent type I interferon (IFN) - major histocompatibility complex (MHC) class I pathway in human skeletal muscle cells genome-engineered to fuse a pro-luminescent HiBiT peptide to endogenous MHC class I.
The assay utilized CRISPR/Cas9 genome-engineered immortalized human myoblasts, C25cl48, where a pro-luminescent reporter HiBit was fused to the C-terminus of endogenous MHC class I allele HLA-B*08:01 (HLA-B HiBit myoblasts) (Kinder et al., 2020). […] After 24 hrs of treatment, cells were assayed by Nano-Glo HiBiT Lytic Detection System (Promega) and luminescence measured by a ViewLux 1430 Ultra HTS (Perkin Elmer). […]
7; Detector; 5 sec; Measure luminescence with ViewLux 1430 Ultra HTS (Perkin Elmer). […]

Row | SMILES | Potency
1 | CC(C)(O)/C=C\C(=O)[C@](C)(O)[C@H]1[C@H](O)C[C@]2(C)[C@@H]3CC=C4[C@@H](C=C(O)C(=O)C4(C)C)[C@]3(C)C(=O)C[C@@]12C | 5.65 µM (active)
2 | CC1CCCCCC(=O)c2c(O)cc(O)cc2CC(=O)O1 (configuration not stated) | inactive

From PubChem BioAssay AID1645849 (National Center for Advancing Translational Sciences (NCATS), 2021)
